According to PubChem BioAssay AID2685 (National Center for Advancing Translational Sciences (NCATS), 2010):
In all, about 320,000 compounds went through this assay and about 2,100 (0.66%) were called active. About 53% were inconclusive and are not listed. Calls come from the whole dose curve; as a rule, active = well fitted inhibition curve with a large enough effect in the signal ratio, with a control signal flat (not every such curve was filed as active); inconclusive = small, poorly fitted or top-dose-only effect, or effect the other way, or a change in a side signal; inactive = flat fitted curve, though single readings scatter; the % refers to the signal ratio. Many of the other results were omitted from the sample, so actives are more common in it than they were.
Potency is the fitted concentration of half-maximal effect.

Experiment: qHTS Assay for Lipid Storage Modulators in Drosophila S3 Cells;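 for cell number change: cells counted by Cell Tracker Red CMTPX staining in the red channel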; for lipid storage change, negative = inhibition: % is set by controls: 0 for no effect and ±100 for the full control effect
Conditions: BODIPY lipid droplet fluorescence, 18-24 h, cells fed with added oleic acid; cell number change: measured here: cell count max response; series mostly up to 46.1 µM; lipid storage change, negative = inhibition: at the top concentration
Method in brief: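 Laser-scanning cytometry quantifies lipid droplet accumulation (500–530 nm total intensity; droplet/cell object ratio) in oleic acid-fed (400 uM added) Drosophila S3 cells treated with a concentration series. 20 uM Triacsin C defined 100% inhibition.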
For `O=C(NN1C(=O)C2C3C=CC(C4CC34)C2C1=O)c1ccc(Cl)c(Cl)c1` (stereo not drawn), the “lipid storage change, negative = inhibition” value was -0.569% (inactive) and the cell number change was 1.92%.
In the case of `CCCCN1C(=S)NC[C@@H]1Cc1cccc2ccccc12`, the “lipid storage change, negative = inhibition” value is reported as 15.5% (inactive) and the cell number change is reported as 2.45%.
With `CCCCn1nc(NS(=O)(=O)c2cccc3nonc23)c2cc3cccc(C)c3nc21` the “lipid storage change, negative = inhibition” value was -12.1% (inactive).
In the case of `Cc1ccc(C(C)(C)C)cc1S(=O)(=O)N1CCC(C(=O)N2CCN(c3ccc(O)cc3)CC2)CC1`, the Potency is reported as 3.66 µM (active) and the cell number change is reported as -13.6%.
With `COc1ccccc1N(CC(=O)Nc1cccnc1)S(=O)(=O)c1ccccc1` the “outcome” value was “inactive” and the cell number change was -18%.
With `COc1ccc(/C=C/c2cc(C(F)(F)F)[nH]c(=O)n2)cc1OC` the “lipid storage change, negative = inhibition” value was -12.5% (inactive) and the cell number change was 7.45%.
With `CCN(CC)c1ccc(/C=C2\CCC(/C=C(\C#N)C(=O)Nc3ccccc3F)=C2N2CCOCC2)cc1` the Potency was 0.58 µM (active) and the cell number change was 1.95%.
For `Cc1cc(C)c(C)c(S(=O)(=O)N2CCC(C(=O)N3CC(C)CC(C)C3)CC2)c1C` (stereo not drawn), the “lipid storage change, negative = inhibition” value was -16.7% (inactive) and the cell number change was -11.8%.
With `CSC1=NCCN1C(=O)C12CC3CC(CC(C3)C1)C2` the Potency was 1.3 µM (active) and the cell number change was -43.3%.
For `COc1ccc(OC)c(S(=O)(=O)N2CCC(C(=O)N3CCN(Cc4ccccc4)CC3)CC2)c1`, the Potency was 8.2 µM (active) and the cell number change was -36.9%.
In the case of `CCOc1ccc(NC(=O)CN2C(=O)CSC(C)C2=O)cc1` (stereo not drawn), the “lipid storage change, negative = inhibition” value is reported as 18.6% (inactive) and the cell number change is reported as 8.89%.
With `COc1ccc(OC)c(NC=C2C(=O)OC3(CCCCC3)OC2=O)c1` the “lipid storage change, negative = inhibition” value was -31.6% (inactive) and the cell number change was -8.05%.
For `O=C(Cn1cc(S(=O)(=O)Cc2ccccc2F)c2ccccc21)N1CCOCC1`, the “lipid storage change, negative = inhibition” value was -4.09% (inactive) and the cell number change was 9.64%.
In the case of `Cc1cccc(NC(=O)N2CCCC(CNC(=O)c3ccccc3Cl)C2)c1C` (stereo not drawn), the Potency is reported as 20.6 µM (active) and the cell number change is reported as -15%.
With `Nc1nc(N)nc(-c2cc([N+](=O)[O-])ccc2O)n1` the “lipid storage change, negative = inhibition” value was 0.171% (inactive) and the cell number change was -17.3%.
With `Cc1ccc2[nH]c3c(c2c1)CCN1C(=O)OC(C)(C)C31C` (stereo not drawn) the “lipid storage change, negative = inhibition” value was -5.19% (inactive) and the cell number change was -17.1%.
With `CCCc1cc2c(=O)c(-c3ccccn3)c(C)oc2cc1O` the “lipid storage change, negative = inhibition” value was 11.3% (inactive) and the cell number change was -9.21%.
In the case of `CCC(C)NC(=O)CN1C(=O)C(CC)Sc2ccccc21` (stereo not drawn), the “lipid storage change, negative = inhibition” value is reported as -2.81% (inactive) and the cell number change is reported as -9.92%.
For `COc1ccc2[nH]c(=O)c(CN(Cc3cccnc3)Cc3nnnn3CC3CCCO3)cc2c1` (stereo not drawn), the “lipid storage change, negative = inhibition” value was 10.3% (inactive) and the cell number change was -7.7%.
In the case of `COc1ccc(C(C(=O)NCCC(C)C)N(CCO)C(=O)c2snc(C(N)=O)c2N)cc1` (stereo not drawn), the “lipid storage change, negative = inhibition” value is reported as -5.21% (inactive) and the cell number change is reported as -7.09%.
For `COc1ccc(-n2c(C)cc(/C=C3\SC(=S)N(Cc4ccco4)C3=O)c2C)cc1`, the “lipid storage change, negative = inhibition” value was -4.8% (inactive) and the cell number change was -10.6%.
With `O=C(O)CC1S/C(=N/N=C/c2ccc(Br)cc2)N(c2ccccc2)C1=O` (stereo not drawn) the “lipid storage change, negative = inhibition” value was -1.72% (inactive) and the cell number change was -1.06%.
In the case of `CNCC(=O)N1CCN(c2ncc(C(F)(F)F)cc2Cl)CC1`, the “lipid storage change, negative = inhibition” value is reported as 4.67% (inactive) and the cell number change is reported as -11.3%.
With `O=C(Nc1ccccc1)Nc1n[nH]c2nnc(-c3ccccc3)c(-c3ccccc3)c12` the “lipid storage change, negative = inhibition” value was -13% (inactive) and the cell number change was 9.52%.
In the case of `CS(=O)(=O)N(CC(=O)NCC1CCCO1)c1cccc(Cl)c1` (stereo not drawn), the “outcome” value is reported as “inactive”.
For `COc1ccc(C(C)(C)C)cc1NC(=O)c1cc(S(=O)(=O)N(C)C)ccc1N1CCCC1`, the Potency was 18.4 µM (active) and the cell number change was -23.6%.
With `COc1cccc(COC(=O)c2ccc3c(c2)NC(=O)C(C)S3)c1OC` (stereo not drawn) the Potency was 3.26 µM (active).
For `CCCCC1C2C(=O)N(c3ccccc3)C(=O)C2ON1c1ccccc1` (stereo not drawn), the “lipid storage change, negative = inhibition” value was 14.1% (inactive) and the cell number change was -1.39%.
With `COC(=O)[C@@H]1C[C@@]2(O)[C@@H](O)[C@@H](O)[C@@H](O)C[C@H]2N1CC(c1ccccc1)c1ccccc1` the “lipid storage change, negative = inhibition” value was -0.438% (inactive).
For `C=C(C)CSc1nnc([C@@H]2CCCN2C(=O)OC(C)(C)C)o1`, the “lipid storage change, negative = inhibition” value was 3.39% (inactive) and the cell number change was 9.31%.
For `O=C(CCC(=O)NNC(=O)COc1ccc(Br)cc1)NCc1ccccc1`, the “lipid storage change, negative = inhibition” value was -19.6% (inactive) and the cell number change was 6.5%.
